Laboratory results from PubChem BioAssay (NCATS).
Values joined by “and” are separate entries in the source; they are usually repeats but may differ in a detail not shown here. Identical values can stand only once. Records with an inconclusive call do not appear. Active and inactive are the calls of the source. Unless noted, calls come from the whole dose curve; as a rule, active = well fitted curve in the direction sought with a large enough effect; inconclusive = small, poorly fitted or top-dose-only effect, or another doubt; inactive = no such curve, though single readings can be large; an effect the other way counts as inactive or inconclusive.

What was measured:
[1] = Cellular Toxicity (caspase-3) Mesangial (AID 660);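 note: combined caspase 3 and 7 activity read by Caspase-Glo luminescence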
Summary of the method: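 Concentration-response qHTS: compound-induced rise in caspase 3/7 luminescence in human mesangial cells after 16 h, normalized to DMSO and 100 uM tamoxifen controls.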

[2] = Cellular Toxicity (caspase-3) SK-N-SH (AID 661);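 note: 0% = DMSO basal and 100% = 10 µM staurosporine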
Summary of the method: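 Caspase 3/7 activation is measured as a luminescence increase from aminoluciferin released by substrate cleavage in SK-N-SH cells after 16 hr compound treatment; values are AC50 from concentration-response curves.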

[3] = Cellular Toxicity (caspase-3) H-4-II-E (AID 663);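 note: cells exposed to compound for 16 hr before readout; 0% = DMSO basal and 100% = 100 µM tamoxifen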
Summary of the method: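 Rat hepatoma H-4-II-E cells (1500/well) plated 5 hr, then exposed to compound titrations for 16 hr at 37 °C. Caspase-Glo 3/7 luminescence read after 20 min at RT; data normalized to DMSO and 100 uM tamoxifen, AC50 from Hill fits.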

[4] = Cellular Toxicity (caspase-3) Hek293 (AID 664);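 note: cells exposed to compound for 16 h at 37 °C before readout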
Summary of the method: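 Activation of caspase-3/7 is measured as increased luminescence from cleaved peptide-aminoluciferin substrate in HEK293 cells treated 16 hours at 37 °C. AC50 values come from Hill-equation fits of concentration-response data.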

[5] = Cellular Toxicity (caspase-3) N2a (AID 665);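 note: compound exposure lasted 16 h at 37 °C before readout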
Summary of the method: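 Plated mouse neuroblastoma N2a cells received titrated compounds for 16 h in complete medium. Caspase activity was then detected with a peptide-aminoluciferin luminescent reagent.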

[6] = Cellular Toxicity (caspase-3) NIH 3T3 (AID 666);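 note: 0% = DMSO basal and 100% = 100 µM tamoxifen stimulation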
Summary of the method: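 Concentration-response qHTS in NIH 3T3 mouse fibroblasts scores caspase-3/7 activation as rising luminescence after 16 hr compound exposure. Signals are scaled between DMSO-only and 100 uM tamoxifen.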

[7] = Cellular Toxicity (caspase-3) Renal Proximal Tubule (AID 667);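 note: cells exposed to compound for 16 hours at 37 °C before detection; 0% = DMSO basal and 100% = 10 µM staurosporine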
Summary of the method: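 Caspase-Glo 3/7 read-out, rat primary kidney proximal tubule cells. Compound exposure 16 h, 37 °C; detection after 1 h at RT. Activity scaled to DMSO and 10 uM staurosporine.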

[8] = Cell Viability - LYMP2-001 (AID 921);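 note: series mostly up to about 92 µM; cells exposed to compound for 24 h at 37 °C; 0% = DMSO only and full inhibition = tetraoctylammonium bromide control wells; nearly all actives have a fitted effect of over 70% in size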
Summary of the method: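 A lymphoblastoid cell line of human origin was treated with library compounds across a concentration series for 24 hours, and viable cell number was estimated from ATP-driven luciferase light output. Hill modeling gave AC50.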

[9] = MultiTox-Fluor Cytotoxicity Assay - LYMP1-001 - Dead Cells (AID 946);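 note: 0% = DMSO and 100% = tetraoctylammonium bromide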
Summary of the method: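 AC50 from Hill fit of concentration-response; data normalized to DMSO (basal) and 15 uM tetraoctylammonium bromide (100%). LYMP1-001 lymphoblastoid cells, 2500/well, 16 hr compound at 37 C; dead-cell protease fluorescence, Ex/Em 485/520.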

[10] = MultiTox-Fluor Cytotoxicity Assay - LYMP1-001 - Live Cells (AID 947);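 note: 0% = DMSO only and full inhibition = tetraoctylammonium bromide control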
[11] = Cell Viability - LYMP1-002 - Assay at 16 hr (AID 948);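 note: 0% = DMSO alone and full effect = 92 µM tetraoctylammonium bromide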
Summary of the method: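 In this qHTS, lymphoblastoid LYMP1-002 cells (human) receive compounds for 16 hr at 37 C. Viability is taken from CellTiter-Glo ATP luminescence, and AC50 derives from standard Hill fits.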

[12] = MultiTox-Fluor Cytotoxicity Assay - LYMP1-002 - Live Cells (AID 955); note: % is set by controls: 0 for no effect and ±100 for the full control effect
Summary of the method: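 Cytotoxicity in the human lymphoblastoid line LYMP1-002 is measured as loss of live-cell protease activity after 16 h treatment in complete culture medium. AC50 is derived from Hill-equation fits of qHTS concentration-response data.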

[13] = MultiTox-Fluor Cytotoxicity Assay - LYMP1-002 - Dead Cells (AID 960);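 note: 0% = DMSO and 100% = tetraoctylammonium bromide; nearly all actives have a fitted effect of over 60% in size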
Summary of the method: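 Acute cytotoxicity in a human lymphoblastoid line is scored as rising dead-cell protease signal after 16 hr exposure at 37 C, measured fluorometrically (485/520).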

[14] = MultiTox-Fluor Cytotoxicity Assay - LYMP1-003 - Dead Cells (AID 961);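 note: 0% = DMSO and 100% = tetraoctylammonium bromide; nearly all actives have a fitted effect of over 70% in size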
Summary of the method: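 Human lymphoblastoid LYMP1-003 cells (2500/well) were treated with compounds for 16 hr at 37 C in complete medium. Dead-cell protease release was read by bis-AAF-R110 fluorescence (Ex/Em 485/520). AC50 came from Hill fits, normalized to DMSO and 15 uM tetraoctylammonium bromide.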

[15] = MultiTox-Fluor Cytotoxicity Assay - LYMP1-003 - Live Cells (AID 962);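 note: 0% = DMSO only and full loss = 92 µM tetraoctylammonium bromide; cytotoxic hits lower the live-cell protease signal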
Summary of the method: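 Cells plated at 2500 per well and incubated 5 hr; compounds added and incubated 16 hr at 37 C; MultiTox-Fluor reagent added for 60 min at room temperature; fluorescence of liberated AFC measured at 405/510 nm.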

[16] = qHTS assay for small molecule agonists of the antioxidant response element (ARE) signaling pathway measured by Nrf2-dependant transcriptional activity (AID 720636; active = well fitted curve in the direction sought with a large enough effect in the repeat runs; an effect the other way counts as inactive or inconclusive;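 note: HepG2 cells with an ARE-driven luciferase reporter; % of control where 0% means no effect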)
Summary of the method: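 Nrf2-dependent transcription is measured in ARE-luc HepG2 cells: compound is applied for 16 hr at 37 C after a 6 hr attachment period, and luciferase activity is quantified by luminescence using ONE-Glo.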

[17] = qHTS assay for small molecule antagonists of the retinoid-related orphan receptor gamma (ROR-gamma) signaling pathway - cell viability counter screen (AID 720652; active = well fitted curve in the direction sought with a large enough effect in the repeat runs; an effect the other way counts as inactive or inconclusive;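 note: CHO reporter cells with doxycycline-induced ROR-gamma expression; series mostly up to about 92 µM; compound exposure lasted 16 hr before ATP read; % is set by controls: 0 for no effect and ±100 for the full control effect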)
Summary of the method: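 Cytotoxicity is quantified via intracellular ATP (CellTiter-Glo luminescence) in doxycycline-induced CHO ROR response element-luciferase reporter cells treated with compound for 16 hr at 37 C, 5% CO2.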

[18] = qHTS assay for small molecule agonists of the antioxidant response element (ARE) signaling pathway measured by Nrf2-dependant transcriptional activity - cell viability counter screen (AID 720653; active = well fitted curve in the direction sought with a large enough effect in the repeat runs; an effect the other way counts as inactive or inconclusive; note: % is set by controls: 0 for no effect and ±100 for the full control effect); conditions: ARE-bla HepG2 viability, CellTiter-Glo ATP luminescence, 16 h; max response: active compounds read low
Summary of the method: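 ARE-bla HepG2 cells treated with compounds for 16 h at 37C; this counter screen measures viability as intracellular ATP by CellTiter-Glo luminescence after 30 min at room temperature.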

[19] = qHTS assay for cell viability of HEK293 cells (AID 743288); conditions: ATP luminescence (CellTiter-Glo), 18 h; max response: active compounds read low; note: % is set by controls: 0 for no effect and ±100 for the full control effect; nearly all actives have a fitted effect of over 50% in size
Summary of the method: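 Luminescent ATP quantitation served as the viability read-out. Cells (parental HEK293, 2,000/well) received compounds after at least 5 h at 37 C and were exposed for 18 h before a 30 min room-temperature reagent step.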

[20] = qHTS assay for cell viability of the p53RE-bla HCT-116 cell line (AID 743292); note: % is set by controls: 0 for no effect and ±100 for the full control effect; nearly all actives have a fitted effect of over 55% in size
Summary of the method: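 ATP-based luminescence, 16 h compound exposure at 37 C, p53RE-bla HCT-116 cells at 4,000/well.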

Oc1c(Cl)c(Cl)c(Cl)c(Cl)c1Cl
inactive: outcome [1] | outcome [2] | outcome [3] | outcome [4] | outcome [5] | outcome [6] | outcome [7] | outcome [8] | Potency [9] | outcome [10] | outcome [11] | outcome [12] | Potency [13] | Potency [14] | outcome [15] | Potency [16] | outcome [17] | max response [18] -14.8% and -25.3% | max response [19] -15.6% and -10.7% | outcome [20]
